Source: PubChem
RXFP1 antagonist – blocks the human relaxin receptor RXFP1; activity change, negative = inhibition, % at 57.5 µM; AID 1259400; 350,000 tested, 0.59% active; Q9HBX9; HEK293-RXFP1, relaxin-stimulated cAMP HTRF, 30 min; active compounds read low;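 active = activity change of -60% or lower, but not beyond a set lower limit; inconclusive = change between -60% and -40%, or beyond the set limit; inactive = change above -40%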; note: % is set by controls: 0 for no effect and ±100 for the full control effect
Target sequence (Q9HBX9 whole entry, looked up): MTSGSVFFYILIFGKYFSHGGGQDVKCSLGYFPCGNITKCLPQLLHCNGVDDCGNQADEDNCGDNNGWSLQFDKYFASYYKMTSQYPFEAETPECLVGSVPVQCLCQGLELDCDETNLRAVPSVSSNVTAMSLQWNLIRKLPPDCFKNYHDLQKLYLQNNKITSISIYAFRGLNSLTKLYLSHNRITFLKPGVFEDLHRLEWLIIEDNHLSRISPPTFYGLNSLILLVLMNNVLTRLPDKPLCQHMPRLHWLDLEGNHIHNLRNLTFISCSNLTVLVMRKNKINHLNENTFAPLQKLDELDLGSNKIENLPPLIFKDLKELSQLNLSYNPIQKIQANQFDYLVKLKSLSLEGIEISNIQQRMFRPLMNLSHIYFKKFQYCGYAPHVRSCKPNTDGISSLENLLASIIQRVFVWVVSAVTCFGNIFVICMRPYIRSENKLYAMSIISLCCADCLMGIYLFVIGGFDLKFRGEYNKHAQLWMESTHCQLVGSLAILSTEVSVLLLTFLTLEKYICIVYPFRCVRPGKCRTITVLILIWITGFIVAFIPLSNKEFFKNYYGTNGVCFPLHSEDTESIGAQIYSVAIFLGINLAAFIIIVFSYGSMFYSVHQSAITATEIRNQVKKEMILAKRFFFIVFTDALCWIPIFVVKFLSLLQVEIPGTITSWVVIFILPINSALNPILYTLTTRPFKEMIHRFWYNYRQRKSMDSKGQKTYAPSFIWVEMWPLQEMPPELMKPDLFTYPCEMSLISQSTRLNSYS
gsp ag – activates gsp, the McCune-Albright syndrome mutation; gsp mutant cells, cAMP HTRF, 30 min; Potency, µM (doses to about 76.9 µM), for the others: top-dose activation (cAMP increase), most hits filed as activators; 340,000 tested, 0.13% active; AID 624287; active = well fitted activation curve with a large enough effect; inconclusive = small, poorly fitted or top-dose-only effect, or another doubt; inactive = no such curve, though single readings can be large or run the other way; cell line not stated here;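 note: phosphodiesterase inhibitor Ro 20-1724 added with compounds to block cAMP breakdown; potency is the fitted concentration of half-maximal effect; nearly all actives have a fitted effect of over 60% in size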
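Cells stably selected in G418 were plated at 2000/well, grown 16-24 hr, then given compounds in DMSO with the PDE inhibitor […] (300 uM solution added) for 30 min at 37C; cAMP was read by HTRF.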
RXFP1 ag – activates the human relaxin receptor RXFP1. Q9HBX9. HEK293T-RXFP1 cAMP TR-FRET, 30 min; response scale: percent of porcine relaxin response, buffer zero. Potency, µM (top dose mostly 57.5 µM), inactives show at the highest dose activation, most hits filed as activators. 370,000 tested, 0.3% active. AID 2676; active = well fitted activation curve with a large enough effect; inconclusive = small, poorly fitted or top-dose-only effect; note: potency is the fitted concentration of half-maximal effect; % is set by controls: 0 for no effect and ±100 for the full control effect; nearly all actives have a fitted effect of over 60% in size
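Agonist response is measured as cAMP accumulation in an RXFP1-transfected HEK293T line under PDE4 inhibition. Values are scaled between buffer-only and 29 nM porcine relaxin, and EC50s come from standard Hill equation fits.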
gsp antagonist – gsp mutant antagonism; 340,000 tested, 0.4% active; Potency, µM (highest dose often 76.9 µM), inactives show at the top dose activity change, negative = inhibition, most hits filed as inhibitors; gsp-mutant cells, cAMP HTRF, 30 min; AID 624288; calls by dose curve; cell line not stated here;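 note: intracellular cAMP measured with PDE inhibitor Ro 20-1724 present during compound exposure; potency is the fitted concentration of half-maximal effect; % is set by controls: 0 for no effect and ±100 for the full control effect; nearly all actives have a fitted effect of over 65% in size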
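Cells, 2000/well, grown 16–24 h in DMEM 10% FBS with 0.5 mg/ml G418, then compounds plus […] (300 uM addition stock), 30 min at 37C. cAMP read by HTRF (cAMP-d2 and anti-cAMP antibody-K in lysis buffer) after 30 min RT.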
* hit, by the source's call; ? = inconclusive; . = no result given; ! = not confirmed by another sample; [ ] = another dose, or the depositor's remark. Sampled rows, rich in hits. Any-hit rate of the full collection: about 0.9%.

SMILES	RXFP1 antagonist	gsp ag	RXFP1 ag	gsp antagonist
CN(C(=O)CCN1C(=O)/C(=C/c2ccc(F)cc2)SC1=S)C1CCS(=O)(=O)C1 (stereo unspecified)	-1	-3%	.	.
Cc1ccc(CNC(=O)COCc2cc(-c3ccc4c(c3)OCO4)on2)cc1	-20	.	0%	.
c1ccc(CN=C2NN=C(c3ccccc3)CS2)cc1	-33	-4%[15.4 µM]	-1%	-8%
CCN(C(=O)CSc1nc(C)nc2sc(C)c(C)c12)C1CCS(=O)(=O)C1 (stereo unspecified)	0	?	1%	-13%
CCOC(=O)N1CCN(C(=O)CCS(=O)(=O)c2ccc3c(c2)CC(C)N3C(=O)CC)CC1 (stereo unspecified)	-92*	9%	2%	?
COc1ccc(N2CCN(C(=O)C3CCN(c4nc5ccc(C)cc5[nH]4)CC3)CC2)cc1	-25	.	-1%	.
COc1ccc(NC(=O)CCCc2nnc3n(C)c(=O)c4sccc4n23)cc1	4	?	16µM*	10%
CCC(CC)C(=O)Nc1nnc(SCc2cc(=O)c3ccccc3[nH]2)s1	-4	.	1%	.
CCOc1ccc(OCCOCCn2c(-c3ccc(Cl)cc3)nc3ccccc3c2=O)cc1	3	.	6%	.
Cc1cc(C)nc(N2CCC(C(=O)N3CCN(c4cc(Cl)ccc4C)CC3)CC2)n1	-20	?	4%	28µM*
CCOC(=O)c1ccc(NC(=O)CCc2nc(-c3ccccc3)no2)cc1	-17	-19%	-1%	40µM*
Cc1ccc(S(=O)(=O)N(C)c2ccc(C(=O)Nc3ccccn3)cc2)cc1	-25	-27%	0%	-28%
COc1ccc2c(C(=S)N(C)CC(=O)O)cccc2c1C(F)(F)F	-3	.	.	.
COc1ccc(C(=O)COC(=O)c2cccc(NC(=O)c3ccc(OC)c(OC)c3)c2)cc1	-9	.	0%	.
Cc1ccccc1CS(=O)(=O)c1nnc([C@H](Cc2ccccc2)NC(=O)OC(C)(C)C)o1	-67*	-59%	0%	22%
CCOc1ccc(NC(=O)CSc2ncc3c(n2)-c2ccc(Cl)cc2N(Cc2ccccc2)S3(=O)=O)cc1	-4	.	11µM*	.
CN1C(=O)/C(=C/c2ccccc2F)Sc2ccc(C(=O)N3CCCC3)cc21	-25	5%	-1%	28µM*
O=C(Nc1cccc(Cl)c1)c1ccccc1	.	6%	2%	3%
Cc1ccc(-c2nc3cc(Cl)ccc3o2)cc1NC(=O)c1cc2ccccc2o1	-2	.	3%	.
CN(C)c1ccc(CN2CCc3nc(N4CCN(c5ccccn5)CC4)ncc3C2)cc1	-63*	.	5%	.
CC1C(=O)N2CCCc3cc(S(=O)(=O)NCCc4ccccc4)cc1c32 (stereo unspecified)	-12	?	2%	-2%
CC(=O)C1CCC2C3CC=C4CC(SC(=N)N)CCC4(C)C3CCC12C (stereo unspecified)	-105*	1%	.	-8%
c1ccc2c(c1)CCc1ccccc1N2	-17	.	.	.
Cc1cccc(NC(=O)CSc2nc3c(c(=O)[nH]2)CN(Cc2ccc4c(c2)OCO4)CC3)c1C	-10	.	4%	.
COc1c(OC(C)=O)ccc(/C=C/c2ccc3ccccc3n2)c1[N+](=O)[O-]	-33	-25%	2%	25µM*
SMILES	RXFP1 antagonist	gsp ag	RXFP1 ag	gsp antagonist
CCN(CC)S(=O)(=O)c1ccc(C(=O)Nc2nnc(NC(=S)Nc3ccccc3)s2)cc1	-85*	-6%[15.4 µM]	0%	-5%
COc1ccc(NS(=O)(=O)c2ccc3c(c2)Cc2ccccc2-3)cn1	1	-8%	1%	28µM*
OCCN1CCN(c2nc(-c3ccccc3)c3cc(Br)ccc3n2)CC1	-70*	5%	8%	6%
CC(C(O)c1ccccc1)N(C)CCOC(c1ccccc1)c1ccccc1 (stereo unspecified)	-31	.	.	.
O=C(CCCn1c(=S)[nH]c2cc3c(cc2c1=O)OCO3)N1CCN(c2ccc(Cl)cc2)CC1	-116*	-30%	2%	-9%
COc1ccccc1C1CCN(c2cc(O)ccc2[N+](=O)[O-])CC1	-11	-6%[15.4 µM]	-2%	32µM*
Cc1ccc(NC(=O)C2CCCN(c3ncnc4onc(C)c34)C2)c(Cl)c1 (stereo unspecified)	-1	.	0%	.
CCN1CCc2c(sc(NC(=O)c3ccc4ccccc4c3)c2C(N)=O)C1	.	.	4%	.
Cc1ccccc1-c1nc(CS(=O)(=O)CC(=O)NC2CC2)c(C)o1	-78*	4%	0%	1%
CCN(CC)S(=O)(=O)c1ccc(OC)c(NC(=O)CSCc2c(C)noc2C)c1	14	18µM*	.	4%
O=Cc1cc(N=Nc2cccc(C(=O)O)c2)ccc1O	-13	1%	1%	-3%
CC(C)(C)c1csc(NC(=O)c2ccccc2O)n1	-35	-4%[15.4 µM]	0%	-23%
O=[n+]1c2c(n([O-])c3cc(F)c(N4CCCC4)cc31)CCCC2	4	24%	2%	2%
COc1cc(/C=C(\C#N)c2nc3ccccc3s2)cc([N+](=O)[O-])c1O	-7	-1%[15.4 µM]	2%	?
CCN(CCNC(=O)c1ccc(CSc2nc3ccncc3[nH]2)cc1)c1ccccc1	.	-233%	0%	-6%
Cc1noc(C)c1COc1ccccc1C(=O)N(C)Cc1ccc(C(C)(C)C)cc1	-34	-36%	-2%	50µM*
COc1cc(OC)c(OC)cc1/C=C/c1nc2cc3ccccc3cc2c(=O)n1-c1ccc(F)cc1F	-19	.	2%	.
COC(=O)c1cc2c(=O)c3ccccc3oc2nc1/C=C/N(C)C	-18	-7%[15.4 µM]	4%	35µM*
O=C(CN1C(=O)CCC1=O)Nc1nc(-c2ccc(Oc3ccccc3)cc2)cs1	-70*	1%	0%	-23%
Cc1cnc(NC(=O)Cc2ccccc2Cl)s1	-64*	-39%	2%	6%
Cc1nc2nc(NC(=O)C(C)C)[nH]n2c(=O)c1Cc1ccccc1	-3	.	-2%	.
CCc1ccc(CNC(=O)CCCn2nc(C)n3ccnc3c2=O)cc1	-6	16µM*	?	7%
O=C1NN=C(c2ccc(Br)cc2)CC1c1ccc(Cl)cc1 (stereo unspecified)	-61*	-20%	2%	-3%
CC1CCCN(S(=O)(=O)c2ccc3c(c2)n(C)c(=O)c(=O)n3C)C1 (stereo unspecified)	8	14%	6%	50µM*
O=C(CCCCCn1c(=O)c2sccc2n(Cc2ccccc2Cl)c1=O)NCc1ccc2c(c1)OCO2	-6	.	32µM*	.
CCc1ccc(S(=O)(=O)NCc2nc3cccnc3n2Cc2cccc(OC)c2)cc1	-5	.	3%	.
COc1ccc(-c2nc3nc(C)cc(Nc4cccc(C(F)(F)F)c4)n3n2)cc1	-2	.	32µM*	.
CC(C)N1C(=O)S/C(=C/c2ccc3c(c2)n(C)c(=O)n3C)C1=O	1	?	8%	5%
Cc1ccc(Cl)cc1N1CCN(C(=O)C(C)n2ncn3cccc3c2=O)CC1 (stereo unspecified)	-1	-1%	28µM*!	-16%
